Results reported in PubChem BioAssay (NCATS).
Results filed as inconclusive are left out. Active and inactive are the calls of the source. Calls come from the whole dose curve; as a rule, active = well fitted curve in the direction sought with a large enough effect; inconclusive = small, poorly fitted or top-dose-only effect, or another doubt; inactive = no such curve, though single readings can be large; an effect the other way counts as inactive or inconclusive.

Columns and labels:
NIH3T3 = experiment: qHTS assay to identify novel small-molecules to repurpose for Merkel cell carcinoma treatment (AID 1296009); conditions: MCC and control cell lines, CellTiter-Glo viability, 72 h; at 44.8 µM (top of the series) unless noted; note: nearly all actives have a fitted effect of over 60% in size
In short: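 Viability readout: ATP luminescence (CellTiter-Glo) after 72 hr drug exposure at 37 degree celsius. Dose-response format was 8 points for NPC and 11 points for MIPE; data normalized to in-plate controls.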

C33A = experiment: Primary qHTS to identify gynecologic anti-cancer compounds using libraries of approved drugs and bioactive compounds (AID 1345084); conditions: Gynecologic cancer cell panel viability, ATPlite luminescence, 48 h; series mostly up to 57.5 µM; note: % is set by controls: 0 for no effect and ±100 for the full control effect; nearly all actives have a fitted effect of over 55% in size
In short: (§1)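 Five-concentration response, 48 h; readout is ATP-driven luciferase luminescence.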

CAOV3 = experiment: as above; conditions: Gynecologic cancer cell panel viability, ATPlite luminescence, 48 h; series mostly up to 57.5 µM
In short: as §1

CASKI = experiment: as above; conditions: Gynecologic cancer cell panel viability, ATPlite luminescence, 48 h; series mostly up to 57.5 µM
In short: as §1

Es-2 = experiment: as above; conditions: Gynecologic cancer cell panel viability, ATPlite luminescence, 48 h; series mostly up to 57.5 µM
In short: as §1

HeLa = experiment: as above; conditions: Gynecologic cancer cell panel viability, ATPlite luminescence, 48 h; series mostly up to 57.5 µM
In short: as §1

Hek293T = experiment: as above; conditions: Gynecologic cancer cell panel viability, ATPlite luminescence, 48 h, control line for the selectivity index; series mostly up to 57.5 µM
In short: as §1

JEG-3 = experiment: as above; conditions: Gynecologic cancer cell panel viability, ATPlite luminescence, 48 h; series mostly up to 57.5 µM
In short: as §1

OV90 = experiment: as above; conditions: Gynecologic cancer cell panel viability, ATPlite luminescence, 48 h; series mostly up to 57.5 µM
In short: as §1

PA-1 = experiment: as above; conditions: Gynecologic cancer cell panel viability, ATPlite luminescence, 48 h; series mostly up to 57.5 µM
In short: as §1

SKOV3 = experiment: as above; conditions: Gynecologic cancer cell panel viability, ATPlite luminescence, 48 h; series mostly up to 57.5 µM
In short: as §1

Tov-21-G = experiment: as above; conditions: Gynecologic cancer cell panel viability, ATPlite luminescence, 48 h; series mostly up to 57.5 µM
In short: as §1

Tov112D = experiment: as above; conditions: Gynecologic cancer cell panel viability, ATPlite luminescence, 48 h; series mostly up to 57.5 µM
In short: as §1

C[C@H]1[C@H](C)CC[C@]2(C(=O)O)CC[C@]3(C)C(=CCC4[C@@]5(C)C[C@@H](O)[C@H](O)C(C)(C)C5CC[C@]43C)[C@H]12 (some centres undefined)
inactive: outcome (NIH3T3) inactive [at 17.4 µM] | Potency (C33A) | Potency (CAOV3) | outcome (CASKI) | Potency (Es-2) | Potency (HeLa) | Potency (Hek293T) | Potency (JEG-3) | Potency (OV90) | Potency (PA-1) | Potency (SKOV3) | Potency (Tov-21-G) | Potency (Tov112D)

CC1(C)CC[C@]2(C(=O)O[C@@H]3O[C@H](CO)[C@@H](O)[C@H](O)[C@H]3O)CC[C@]3(C)C(=CCC4[C@@]5(C)CC[C@H](O[C@H]6O[C@H](CO)[C@@H](O)[C@H](O[C@@H]7O[C@H](CO)[C@@H](O)[C@H](O)[C@H]7O)[C@H]6O)C(C)(C)C5CC[C@]43C)[C@@H]2C1 (some centres undefined)
inactive: outcome (NIH3T3) inactive [at 9.27 µM] | activity change, negative = cytotoxicity (C33A) 0.319% [at 11.6 µM] | activity change, negative = cytotoxicity (CAOV3) 1.94% [at 11.6 µM] | activity change, negative = cytotoxicity (CASKI) -7.8% [at 11.6 µM] | activity change, negative = cytotoxicity (Es-2) -1.42% [at 11.6 µM] | activity change, negative = cytotoxicity (HeLa) 11.5% [at 11.6 µM] | activity change, negative = cytotoxicity (Hek293T) 5.32% [at 11.6 µM] | activity change, negative = cytotoxicity (JEG-3) -9.09% [at 11.6 µM] | activity change, negative = cytotoxicity (OV90) -0.2% [at 11.6 µM] | activity change, negative = cytotoxicity (PA-1) 3.09% [at 11.6 µM] | activity change, negative = cytotoxicity (SKOV3) -4.14% [at 11.6 µM] | activity change, negative = cytotoxicity (Tov-21-G) -3.87% [at 11.6 µM] | activity change, negative = cytotoxicity (Tov112D) -5.45% [at 11.6 µM]

COCCCc1sc(-c2ccccc2)nc1C(=O)Nc1ccccc1-c1nc2cc(CN3CCCC3)cnc2s1
inactive: outcome (NIH3T3) inactive [at 17.4 µM] | Potency (C33A) | Potency (CAOV3) | outcome (CASKI) | Potency (Es-2) | Potency (HeLa) | Potency (Hek293T) | Potency (JEG-3) | Potency (OV90) | Potency (PA-1) | Potency (SKOV3) | Potency (Tov-21-G) | Potency (Tov112D)

O=C(O)Cc1cn([C@@H]2OC[C@@H](O[C@@H]3O[C@H](CO)[C@@H](O)[C@H](O)[C@H]3O)[C@H](O)[C@H]2O[C@@H]2O[C@H](CO)[C@@H](O)[C@H](O)[C@H]2O)c2ccccc12
inactive: outcome (NIH3T3) inactive [at 17.4 µM] | Potency (C33A) | Potency (CAOV3) | outcome (CASKI) | Potency (Es-2) | Potency (HeLa) | Potency (Hek293T) | Potency (JEG-3) | Potency (OV90) | Potency (PA-1) | Potency (SKOV3) | Potency (Tov-21-G) | Potency (Tov112D)

C=C1CC/C=C(/C(=O)O)CCC2C1CC2(C)C (centres undefined)
inactive: outcome (NIH3T3) | Potency (C33A) | Potency (CAOV3) | outcome (CASKI) | Potency (Es-2) | Potency (HeLa) | Potency (Hek293T) | Potency (JEG-3) | Potency (OV90) | Potency (PA-1) | Potency (SKOV3) | Potency (Tov-21-G) | Potency (Tov112D)

COc1ccc(-n2c(=O)[nH]c3cc(C(=O)NCc4ccc(Cl)cc4)sc3c2=O)nc1OC
inactive: outcome (NIH3T3) | Potency (C33A) | Potency (CAOV3) | outcome (CASKI) | Potency (Es-2) | Potency (HeLa) | Potency (Hek293T) | Potency (JEG-3) | Potency (OV90) | Potency (PA-1) | Potency (SKOV3) | Potency (Tov-21-G) | Potency (Tov112D)

CC(=O)OC[C@]12[C@@H](OC(=O)c3ccoc3)C[C@@H]3[C@@H](OC(C)=O)[C@]1(OC3(C)C)[C@@](C)(O)C[C@H](OC(=O)c1ccoc1)[C@@H]2OC(=O)c1ccoc1
inactive: outcome (NIH3T3) inactive [at 17.4 µM] | Potency (C33A) | Potency (CAOV3) | outcome (CASKI) | Potency (Es-2) | Potency (HeLa) | Potency (Hek293T) | Potency (JEG-3) | Potency (OV90) | Potency (PA-1) | Potency (SKOV3) | Potency (Tov-21-G) | Potency (Tov112D)

CC(C)=CCc1cc(O[C@@H]2O[C@H](CO[C@@H]3OC[C@](O)(CO)[C@H]3O)[C@@H](O)[C@H](O)[C@H]2O)ccc1O
inactive: outcome (NIH3T3) inactive [at 17.4 µM] | Potency (C33A) | Potency (CAOV3) | outcome (CASKI) | Potency (Es-2) | Potency (HeLa) | Potency (Hek293T) | Potency (JEG-3) | Potency (OV90) | Potency (PA-1) | Potency (SKOV3) | Potency (Tov-21-G) | Potency (Tov112D)

C=C(C(=O)O)[C@@H]1CC[C@@]2(C)CC[C@@H](O)C(=C)C2C1 (some centres undefined)
inactive: outcome (NIH3T3) | Potency (C33A) | Potency (CAOV3) | outcome (CASKI) | Potency (Es-2) | Potency (HeLa) | Potency (Hek293T) | Potency (JEG-3) | Potency (OV90) | Potency (PA-1) | Potency (SKOV3) | Potency (Tov-21-G) | Potency (Tov112D)

CC1(CO)CCCC2(C)C3COC(=O)C3=CC(O)C12 (centres undefined)
inactive: outcome (NIH3T3) | Potency (C33A) | Potency (CAOV3) | outcome (CASKI) | Potency (Es-2) | Potency (HeLa) | Potency (Hek293T) | Potency (JEG-3) | Potency (OV90) | Potency (PA-1) | Potency (SKOV3) | Potency (Tov-21-G) | Potency (Tov112D)

COc1cc(/C=C/C(=O)O[C@@H]2C[C@@](O)(C(=O)O)C[C@@H](O)[C@@H]2O)ccc1O
inactive: outcome (NIH3T3) | Potency (C33A) | Potency (CAOV3) | outcome (CASKI) | Potency (Es-2) | Potency (HeLa) | Potency (Hek293T) | Potency (JEG-3) | Potency (OV90) | Potency (PA-1) | Potency (SKOV3) | Potency (Tov-21-G) | Potency (Tov112D)

COc1ccc(C2C(C(=O)O)C(C(=O)O)C2c2ccc(OC)cc2O[C@@H]2O[C@H](CO)[C@@H](O)[C@H](O)[C@H]2O)c(O[C@@H]2O[C@H](CO)[C@@H](O)[C@H](O)[C@H]2O)c1 (some centres undefined)
inactive: outcome (NIH3T3) inactive [at 17.4 µM] | Potency (C33A) | Potency (CAOV3) | outcome (CASKI) | Potency (Es-2) | Potency (HeLa) | Potency (Hek293T) | Potency (JEG-3) | Potency (OV90) | Potency (PA-1) | Potency (SKOV3) | Potency (Tov-21-G) | Potency (Tov112D)

COc1cn(-c2ccc(-n3cccn3)cc2F)nc(-c2ccnn2-c2ccccc2)c1=O
inactive: outcome (NIH3T3) | Potency (C33A) | Potency (CAOV3) | outcome (CASKI) | Potency (Es-2) | Potency (HeLa) | Potency (Hek293T) | Potency (JEG-3) | Potency (OV90) | Potency (PA-1) | Potency (SKOV3) | Potency (Tov-21-G) | Potency (Tov112D)
